miR122 inh = activators of miR-122 sensor in Huh7 cells; Huh7 psiCHECK-miR122 Renilla luciferase sensor, 48 h; activation, % at 12.5 µM; hit rate 0.14% among 340,000;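 active means mean activation of 30% or more, with every replicate also reaching 30%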;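 further: 0% = median of neutral control wells and 100% = median of positive control wells; higher luciferase signal means stronger suppression of miR-122 activity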
* = called active by the depositor. The full list was thinned out, with hits kept by preference.

SMILES	miR122 inh
COc1cccc(C#Cc2ccc3c(c2)O[C@@H](CN(C)S(=O)(=O)c2ccccc2F)[C@H](C)CN([C@@H](C)CO)S3(=O)=O)c1	5
CCC(=O)N(C)C[C@H]1Oc2cc(C#C[C@@H](C)O)ccc2S(=O)(=O)N([C@@H](C)CO)C[C@H]1C	1
Cc1ccc(-c2cnc3c(c2)C(=O)N([C@H](C)CO)C[C@@H](C)[C@@H](CN(C)C(=O)Cc2cccnc2)O3)cc1	1
C[C@H]1CN([C@@H](C)CO)S(=O)(=O)c2ccc(-c3ccc(F)cc3)cc2O[C@@H]1CN(C)C(=O)C1CCOCC1	-19
CC(C)CC#Cc1ccc2c(c1)O[C@H](CN(C)C(=O)NC1CCCC1)[C@@H](C)CN([C@H](C)CO)S2(=O)=O	-56
COc1cccc(OCc2cc(/C=N/Nc3ccc(C(=O)O)cc3)ccc2OC)c1	47*
C[C@@H]1CN([C@H](C)CO)S(=O)(=O)c2ccc(C3=CCCCC3)cc2O[C@@H]1CN(C)Cc1ccccc1	-92
COc1ccc(S(=O)(=O)Nc2ccc3c(c2)CC(=O)N([C@@H](C)CO)C[C@@H](C)[C@H](CN(C)CC2CC2)O3)cc1	2
CCCNC(=O)N(C)C[C@H]1Oc2ncc(C#CC(C)C)cc2C(=O)N([C@H](C)CO)C[C@@H]1C	7
C[C@H](O)C#Cc1ccc2c(c1)O[C@H](CN(C)C)[C@H](C)CN([C@@H](C)CO)S2(=O)=O	3
Cc1cccc(C)c1NC(=O)CSCC(=O)c1ccc(O)c(O)c1	35*
CC(C)CC#Cc1cnc2c(c1)C(=O)N([C@@H](C)CO)C[C@@H](C)[C@H](CN(C)C(=O)Cc1ccccc1)O2	6
Cc1ccc(N(Cc2ccco2)C(=O)c2ccc(N3CCCCC3)c([N+](=O)[O-])c2)cc1	-165
CCCNC(=O)N(C)C[C@@H]1Oc2ncc(C#CCC(C)C)cc2C(=O)N([C@H](C)CO)C[C@H]1C	7
COc1ccc(NC(=O)N(C)C[C@@H]2Oc3ncc(C4=CCCC4)cc3C(=O)N([C@@H](C)CO)C[C@H]2C)cc1	2
Cc1cc(NS(=O)(=O)c2ccc(NC(=O)C(CC(C)C)N3C(=O)c4ccccc4C3=O)cc2)nc(C)n1 (stereo not given)	35*
C[C@@H]1CN([C@@H](C)CO)C(=O)c2cc(-c3ccc(C#N)cc3)cnc2O[C@@H]1CN(C)CC1CCOCC1	7
C[C@@H]1CN([C@H](C)CO)C(=O)c2cc(C#CCc3ccccc3)cnc2O[C@H]1CN(C)Cc1ccccn1	5
COCC(=O)N(C)C[C@H]1Oc2cc(-c3cncnc3)ccc2S(=O)(=O)N([C@H](C)CO)C[C@@H]1C	-2
CCn1c(SCC(=O)Nc2ccc(N3CCOCC3)cc2)nnc1-c1ccc(OC)cc1	-142
CCN(CC)CCNc1nc(-c2ccccc2)nnc1C(F)(F)F	44*
CCCC#Cc1cnc2c(c1)C(=O)N([C@H](C)CO)C[C@H](C)[C@H](CN(C)C(=O)C1CC1)O2	-12
COc1ccc(NS(=O)(=O)c2cc(NS(=O)(=O)c3cccs3)ccc2C)cc1	-94
COc1cc(/C=C2/CCC/C(=C\c3cc(O)c(OC)c(Cl)c3)C2=O)cc(Cl)c1O	-113
Cc1noc(C)c1S(=O)(=O)N(C)C[C@@H]1Oc2c(NC(=O)c3cnccn3)cccc2C(=O)N([C@@H](C)CO)C[C@@H]1C	-166
SMILES	miR122 inh
CCNC(=O)C[C@@H]1CC[C@H]2[C@@H](COc3ccc(NC(=O)Nc4ccc(F)cc4)cc3C(=O)N2C)O1	50*
CCC(=O)Nc1ccc2c(c1)C(=O)N(C)C[C@H](OC)[C@@H](C)CN(Cc1ccccc1OC)[C@@H](C)CO2	-4
C[C@@H]1CN([C@H](C)CO)S(=O)(=O)c2ccc(-c3cncnc3)cc2O[C@@H]1CN(C)Cc1ccccc1	-3
CCCCCOC(=O)c1[nH]c2c(c1C)C(=O)CC(c1ccco1)C2 (stereo not given)	-121
CCC(=O)Nc1ccc2c(c1)OC[C@@H](C)N(C(=O)c1ccncc1)C[C@H](C)[C@H](OC)CN(C)C2=O	2
C[C@H](CO)N1C[C@H](C)[C@H](CN(C)Cc2ccc(-c3ccccc3)cc2)Oc2cc(C#C[C@@H](C)O)ccc2S1(=O)=O	41*
C/C=C/c1ccc2c(c1)O[C@@H](CN(C)C(=O)c1cccnc1)[C@@H](C)CN([C@@H](C)CO)S2(=O)=O	-3
Cc1ccc(S(=O)(=O)N2CC[C@@H]3[C@@H](CO)Nc4ccc(-c5ccccc5F)cc4[C@@H]32)cc1	-154
COCC(=O)N(C)C[C@H]1Oc2cc(Br)ccc2S(=O)(=O)N([C@@H](C)CO)C[C@H]1C	7
CC(=O)Nc1ccc2c(c1)C(=O)N(C)[C@@H]1CC[C@@H](CC(=O)NCc3ccc(Cl)cc3)O[C@H]1CO2	68*
CCCN(C)C[C@@H]1Oc2cc(C#CC3(O)CCCC3)ccc2S(=O)(=O)N([C@H](C)CO)C[C@@H]1C	10
C[C@H](CO)N1C[C@H](C)[C@H](CN(C)Cc2cncnc2)Oc2ncc(C#Cc3ccccn3)cc2C1=O	-3
COCC(=O)N1[C@H](CO)[C@H]2c3ccccc3N(C(=O)C3CC3)C[C@H]21	42*
C/C=C/c1cnc2c(c1)C(=O)N([C@H](C)CO)C[C@H](C)[C@@H](CN(C)S(=O)(=O)c1ccc(C)cc1)O2	-17
COc1ccccc1-c1cnc2c(c1)C(=O)N([C@H](C)CO)C[C@H](C)[C@H](CN(C)C(=O)c1ccccc1)O2	3
C[C@H](CO)N1C[C@H](C)[C@@H](CN(C)Cc2ccc(Oc3ccccc3)cc2)Oc2c(NC(=O)C3CCOCC3)cccc2C1=O	-100
C[C@@H]1CN([C@H](C)CO)C(=O)c2cc(-c3ccc(F)cc3)cnc2O[C@H]1CN(C)C(=O)c1cccnc1	-8
C[C@@H]1CN([C@H](C)CO)S(=O)(=O)c2ccc(C#C[C@@H](C)O)cc2O[C@@H]1CN(C)Cc1cncnc1	0
COc1ccccc1-c1ccc2c(c1)O[C@H](CN(C)S(=O)(=O)c1ccccc1)[C@H](C)CN([C@@H](C)CO)S2(=O)=O	-17
CC(=O)N(C)C[C@@H]1Oc2cc(C#C[C@@H](C)O)ccc2S(=O)(=O)N([C@H](C)CO)C[C@@H]1C	4
CO[C@H]1CN(C)C(=O)c2cc(NC(=O)Nc3ccccc3)ccc2OC[C@H](C)NC[C@@H]1C	1
CCCC(=O)Nc1ccc2c(c1)C(=O)N(C)C[C@@H](OC)[C@@H](C)CN[C@@H](C)CO2	0
CCCNC(=O)N(C)C[C@H]1Oc2cc(C#Cc3cccc(F)c3)ccc2S(=O)(=O)N([C@@H](C)CO)C[C@H]1C	3
C[C@@H]1CN([C@H](C)CO)C(=O)c2cc(-c3cncnc3)cnc2O[C@H]1CN(C)Cc1ccccc1	-2
C/C=C/c1ccc2c(c1)O[C@H](CN(C)C(=O)c1ccc3c(c1)OCO3)[C@@H](C)CN([C@@H](C)CO)S2(=O)=O	-14
Cc1cccc(NC(=O)Nc2ccc3c(c2)C(=O)N(C)[C@@H]2CC[C@@H](CC(=O)NCc4ccccc4Cl)O[C@H]2CO3)c1	55*
CCCNC(=O)C[C@H]1CC[C@H]2[C@H](COc3ccc(NC(=O)c4ccc5c(c4)OCO5)cc3C(=O)N2C)O1	-122

Screens (PubChem)
